Inconclusive results are not listed. Where a call stands in place of a potency, no number is given. Calls of active or inactive are those of the source. Unless noted, calls follow the shape of the dose curve; as a rule, active = well fitted curve in the direction sought with a large enough effect in the repeat runs; inconclusive = weak or mixed curves; inactive = no such curve, though single readings can be large; an effect the other way counts as inactive or inconclusive.
Legend:
[1] = qHTS assay to identify small molecule agonists of the NFkB signaling pathway - cell viability counter screen (AID 1159515; calls by dose curve; also: nearly all actives have a fitted effect of over 55% in size; also: potency is read from the fitted curve at half-maximal effect)
In short: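 Using the same wells as the NFkB reporter read, ME-180 NFkB-bla cells given compounds for 5 hr were assessed for viability via CellTiter-Glo, with luminescence taken after a 30 min room-temperature incubation.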

[2] = qHTS assay to identify small molecule agonists of the endoplasmic reticulum stress response signaling pathway - cell viability counter screen (AID 1159517; calls by dose curve; also: nearly all actives have a fitted effect of over 50% in size; also: potency is read from the fitted curve at half-maximal effect)
In short: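 CellTiter-Glo was added to wells already read for beta-lactamase FRET, and luminescence was recorded 30 min later. Cells: ESRE-bla HeLa, 1,500 per well, compound exposure 5 hr at 37 C.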

[3] = qHTS assay to identify small molecule antagonists of the retinoid-related orphan receptor gamma (ROR-gamma) signaling pathway - cell viability counter screen (AID 1159520); also: nearly all actives have a fitted effect of over 50% in size; also: potency is read from the fitted curve at half-maximal effect
In short: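 Tet-on ROR gamma CHO cells (1,000/well) were plated 4 hr, given compounds in DMSO for 2 hr at 37 C, then induced with 1 uM final doxycycline for 16 hr. Viability was read as ATP by CellTiter-Glo luminescence after 30 min.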

[4] = qHTS assay to identify small molecule agonists of the AP-1 signaling pathway - cell viability counter screen (AID 1159525; calls by dose curve; also: nearly all actives have a fitted effect of over 55% in size; also: potency is read from the fitted curve at half-maximal effect)
In short: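 ME-180 AP-1-bla, 2500 cells/well, Opti-MEM + 0.5% dialyzed FBS; overnight 37 °C; cpd 15-pt titration, 5 h 37 °C; CellTiter-Glo 30 min RT; luminescence read; normalised to TOAB and DMSO controls.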

[5] = qHTS assay to identify small molecule agonists of the AP-1 signaling pathway (AID 1159526; calls by dose curve; also: potency is read from the fitted curve at half-maximal effect)
[6] = qHTS assay to identify small molecule antagonists of the retinoid acid receptor (RAR) signaling pathway - cell viability counter screen (AID 1159551); also: nearly all actives have a fitted effect of over 35% in size; also: potency is read from the fitted curve at half-maximal effect
In short: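 Retinol-stimulated (1 uM final) C3RL4 cells, compound 6 h, 37 C; readout CellTiter-Glo luminescence (ATP) after 30 min RT incubation.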

[7] = qHTS assay to identify small molecule antagonists of the estrogen related receptor (ERR) signaling pathway from Tox21 library - cell viability counter screen (AID 1224834); also: nearly all actives have a fitted effect of over 30% in size; also: potency is read from the fitted curve at half-maximal effect
In short: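 After 17.5 h of compound exposure at 37 C, ERR cells are incubated with CellTiter-Fluor for 30 min and fluorescence intensity serves as the viability measure.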

[8] = qHTS assay to identify small molecule antagonists of the vitamin D receptor (VDR) signaling pathway - cell viability counter screen (AID 743225); also: nearly all actives have a fitted effect of over 50% in size; also: potency is read from the fitted curve at half-maximal effect
In short: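 VDR-bla HEK 293T cells, 4 h pre-incubation at 37C, then compound plus 1-alpha,25-dihydroxyvitamin D3 (3 nM final) for 16 h. After the beta-lactamase FRET read, CellTiter-Glo was added to the same wells; luminescence after 30 min at room temperature.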

[9] = target: Nuclear receptor ROR-gamma (Homo sapiens) (UniProt P51449); experiment: qHTS assay to identify small molecule antagonists of the retinoid-related orphan receptor gamma (ROR-gamma) signaling pathway (AID 1159521; also: nearly all actives have a fitted effect of over 50% in size; also: potency is read from the fitted curve at half-maximal effect)
In short: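 Tet-on RORγ CHO cells carrying a ROR response element–luciferase reporter were pretreated with compounds for 2 h, then induced with 1 uM (final) doxycycline hyclate for 16 h at 37 C. Antagonism was read as decreased ONE-Glo luminescence.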

[10] = qHTS assay to identify small molecule antagonists of the retinoic acid receptor (RAR) signaling pathway (AID 1159552; also: nearly all actives have a fitted effect of over 50% in size; also: potency is read from the fitted curve at half-maximal effect)
In short: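 RARE-luc C3RL4 cells; cpds + 1 uM (final) retinol, 6 hr, 37 C/5% CO2; luciferase reagent, 30 min RT, luminescence readout. Inhibitors of retinol-driven signal scored.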

[11] = qHTS assay to identify small molecule agonists of the RXR signaling pathway - cell viability counter screen (AID 1159529); also: nearly all actives have a fitted effect of over 50% in size; also: potency is read from the fitted curve at half-maximal effect
In short: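 RXR-alpha-UAS-bla HEK 293T cells in medium with 2% charcoal-stripped FBS were preincubated 5 hr, then exposed to compounds for 16 hr at 37 C. Viability was read as CellTiter-Glo luminescence after 30 min at room temperature.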

[12] = qHTS assay to identify small molecule agonists of the retinoic acid receptor (RAR) signaling pathway (AID 1159553); also: potency is read from the fitted curve at half-maximal effect
In short: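 Reporter readout comes from luciferase under RARE control in C3RL4 cells; compound exposure lasts 6 hr at 37 C in 5% CO2, and luminescence is recorded following a 30 min room-temperature incubation with reagent.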

[13] = target: Retinoic acid receptor RXR-alpha (Homo sapiens) (UniProt P19793); experiment: qHTS assay to identify small molecule agonists of the RXR signaling pathway (AID 1159527; calls by dose curve; also: nearly all actives have a fitted effect of over 35% in size)
In short: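 GeneBLAzer RXR-alpha-UAS-bla HEK 293T cells in medium with 2% charcoal-stripped FBS, pre-incubated 5 hr at 37 C, then exposed to compounds 16 hr. Beta-lactamase reporter read by FRET substrate, 2 hr room temperature, 460/530 nm emission.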

[14] = qHTS assay to identify small molecule antagonists of the estrogen related receptor (ERR) signaling pathway (AID 1224819)
In short: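 Luminescence readout (One-Glo, 30 min, RT) of ERR cell line after 18 h compound exposure at 37 C; cells seeded 2,000/well, pre-incubated 6 h, compounds pinned from DMSO stocks.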

[15] = qHTS assay to identify small molecule agonists of the estrogen related receptor (ERR) signaling pathway (AID 1224820)
In short: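 ERR reporter cell line (from NTP), 2,000 cells/well, incubated 6 h before compound addition, then 18 h at 37 C. Luminescence measured 30 min after One-Glo reagent at room temperature.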

[16] = qHTS assay to identify small molecule agonists of the estrogen related receptor signaling pathway with the pleiotropic PPARgamma coactivator (PGC) (AID 1224823)
In short: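 PGC/ERR reporter cells seeded 6 h, then exposed to compounds (23 nL in DMSO) for 18 h at 37 C. One-Glo luciferase luminescence read after 30 min at room temperature.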

Retinoic acid receptor RXR-alpha (Homo sapiens), sequence (P19793 whole entry, looked up): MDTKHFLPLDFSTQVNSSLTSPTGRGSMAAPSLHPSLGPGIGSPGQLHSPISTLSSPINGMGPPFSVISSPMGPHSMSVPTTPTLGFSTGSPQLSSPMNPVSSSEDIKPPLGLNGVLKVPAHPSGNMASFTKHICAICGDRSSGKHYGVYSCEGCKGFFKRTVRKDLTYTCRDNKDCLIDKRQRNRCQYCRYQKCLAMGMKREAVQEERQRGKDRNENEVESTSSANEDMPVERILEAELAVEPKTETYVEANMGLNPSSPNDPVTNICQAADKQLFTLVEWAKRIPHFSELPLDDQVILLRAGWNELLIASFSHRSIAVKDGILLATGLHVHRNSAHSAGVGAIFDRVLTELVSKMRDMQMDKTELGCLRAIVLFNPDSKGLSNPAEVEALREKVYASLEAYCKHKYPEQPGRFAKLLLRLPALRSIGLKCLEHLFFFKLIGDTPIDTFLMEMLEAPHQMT

Compound	Potency [1]	Potency [2]	Potency [3]	Potency [4]	Potency [5]	Potency [6]	Potency [7]	Potency [8]	Potency [9]	Potency [10]	Potency [11]	Potency [12]	Potency [13]	Potency [14]	outcome [15]	outcome [16]
CC(=O)S[C@@H]1CC2=CC(=O)CC[C@]2(C)[C@H]2CC[C@@]3(C)[C@@H](CC[C@@]34CCC(=O)O4)[C@H]12	inactive	inactive	inactive	inactive	inactive	inactive	inactive	–	–	–	–	–	–	–	–	–
CCCCc1oc2ccc(NS(C)(=O)=O)cc2c1C(=O)c1ccc(OCCCN(CCCC)CCCC)cc1	26.8 µM (active)	21.3 µM (active)	26.6 µM (active)	–	–	26.6 µM (active)	21.1 µM (active)	23.9 µM (active)	23.7 µM (active)	16.8 µM (active)	–	–	–	–	–	–
CC(C)(C)CC(C)(C)c1ccc(O)c(Cc2ccc(Cl)cc2Cl)c1	16.9 µM (active)	21.3 µM (active)	23.7 µM (active)	–	–	26.6 µM (active)	–	15.1 µM (active)	18.8 µM (active)	13.3 µM (active)	–	–	–	–	–	–
Oc1cccc2cc3cccc(O)c3c(O)c12	inactive	inactive	inactive	–	–	–	inactive	inactive	inactive	–	–	–	–	–	–	–
C[C@]12CCC(=O)C=C1CC[C@@H]1[C@@H]2[C@@H](O)C[C@@]2(C)[C@H]1CC[C@]2(O)C(=O)COC(=O)CCC(=O)O	inactive	inactive	inactive	inactive	inactive	inactive	inactive	inactive	–	–	–	–	–	–	–	–
CCOc1nc2cccc(C(=O)OC(C)OC(=O)OC3CCCCC3)c2n1Cc1ccc(-c2ccccc2-c2nn[nH]n2)cc1 (stereo not given)	43.6 µM (active)	21.9 µM (active)	24.3 µM (active)	27.5 µM (active)	–	–	54.4 µM (active)	19.5 µM (active)	–	48.5 µM (active)	27.5 µM (active)	inactive	–	–	–	–
O=c1cccccc1O	inactive	inactive	inactive	inactive	–	inactive	–	–	–	inactive	inactive	–	inactive	–	–	–
CCC1=C[C@@H]2CN(C1)Cc1c([nH]c3ccccc13)[C@@](C(=O)OC)(c1cc3c(cc1OC)N(C)[C@H]1[C@@](O)(C(=O)OC)[C@H](OC(C)=O)[C@]4(CC)C=CCN5CC[C@]31[C@@H]54)C2	inactive	inactive	inactive	inactive	0.107 µM (active)	inactive	0.0188 µM (active)	inactive	–	–	–	–	–	–	–	–
Cc1ccc(-n2nc(C(C)(C)C)cc2NC(=O)Nc2ccc(OCCN3CCOCC3)c3ccccc23)cc1	inactive	inactive	inactive	inactive	inactive	inactive	–	–	–	inactive	–	18.8 µM (active)	–	–	–	–
C[C@@H](NCCCc1cccc(C(F)(F)F)c1)c1cccc2ccccc12	23.9 µM (active)	23.9 µM (active)	29.8 µM (active)	23.9 µM (active)	–	33.5 µM (active)	29.8 µM (active)	23.9 µM (active)	–	29.8 µM (active)	16.9 µM (active)	–	–	–	–	–
CC(=O)SC[C@@H](Cc1ccccc1)C(=O)NCC(=O)OCc1ccccc1	inactive	inactive	inactive	inactive	inactive	inactive	inactive	inactive	–	inactive	inactive	inactive	inactive	–	–	–
CSc1ccc2c(c1)C(N1CCN(C)CC1)Cc1ccccc1S2 (stereo not given)	23.9 µM (active)	19 µM (active)	inactive	inactive	–	inactive	–	–	–	–	–	–	–	–	–	–
OCCCCCCCCCCCCBr	inactive	inactive	–	inactive	inactive	inactive	–	inactive	62.1 µM (active)	inactive	–	inactive	–	–	–	–
Cc1oc(-c2ccccc2)nc1CCC(=O)c1ccc(CC2SC(=O)NC2=O)cc1 (stereo not given)	inactive	inactive	inactive	–	inactive	inactive	–	–	–	inactive	–	inactive	–	–	–	–
C=C(C)C(=O)OCC(O)COc1ccc(C(C)(C)c2ccc(OCC(O)COC(=O)C(=C)C)cc2)cc1 (stereo not given)	inactive	inactive	–	inactive	–	inactive	–	19.5 µM (active)	24.3 µM (active)	inactive	–	–	–	–	–	–
Cc1cccc(S(=O)(=O)O)c1C	inactive	inactive	inactive	–	inactive	inactive	inactive	inactive	–	–	inactive	inactive	–	–	–	–
O=[N+]([O-])c1ccccc1Nc1ccccc1	inactive	inactive	inactive	–	inactive	inactive	inactive	inactive	–	inactive	inactive	inactive	inactive	–	–	–
Cc1[nH]cnc1C[C@H]1CCc2c(C)c3ccccc3n2C1=O	inactive	inactive	–	inactive	–	–	47.4 µM (active)	inactive	23.7 µM (active)	–	–	inactive	–	–	–	–
O=c1[nH]sc2cc(Cl)ccc12	inactive	inactive	26.6 µM (active)	–	–	inactive	–	–	–	inactive	26.8 µM (active)	–	–	–	–	–
CCN(Cc1cccnc1)C(=O)c1cccc(Cl)c1[C@]1(C)C(=O)N(Cc2ccc(OC)cc2OC)c2ccc(Cl)cc21	inactive	inactive	–	inactive	–	inactive	28.6 µM (active)	–	9.05 µM (active)	–	–	–	–	–	–	–
CN(C)[C@@H]1C(=O)C(C(N)=O)=C(O)[C@@]2(O)C(=O)C3=C(O)c4c(O)cccc4C[C@H]3C[C@@H]12	inactive	inactive	–	inactive	inactive	inactive	inactive	–	13.3 µM (active)	inactive	inactive	inactive	inactive	–	–	–
CN1CCC(Nc2ncc3ncnc(Nc4ccc(F)c(Cl)c4)c3n2)CC1	inactive	inactive	inactive	–	–	inactive	26.6 µM (active)	–	–	–	–	–	–	–	–	–
O=C1Cc2cc(CCN3CCN(c4nsc5ccccc45)CC3)c(Cl)cc2N1	23.9 µM (active)	inactive	inactive	–	–	inactive	29.8 µM (active)	23.9 µM (active)	–	inactive	23.9 µM (active)	inactive	–	20.3 µM (active)	inactive	inactive
C=CC(=O)OCC(CO)(COCC(COC(=O)C=C)(COC(=O)C=C)COC(=O)C=C)COC(=O)C=C	48.4 µM (active)	3.42 µM (active)	–	24.2 µM (active)	–	53.8 µM (active)	4.8 µM (active)	5.43 µM (active)	2.7 µM (active)	7.6 µM (active)	8.6 µM (active)	0.957 µM (active)	–	–	–	–
